The record followed here is PubChem BioAssay (EPA / NIEHS).

Read-out in test [1]: Interleukin-8 (IL8), CXCL8 (gene 3576)
As to the kind of experiment: BSK_KF3CT_IL8: BioMAP Diversity Plus: KF3CT Assay for Interleukin-8 (IL8) Biomarker Activity (AID 2284254). The note with it: primary human keratinocytes with fibroblasts. In short, it runs like this:
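Chemicals were added to co-cultured human keratinocytes and foreskin fibroblasts, incubated 24 h, then IL-8 was quantified by ELISA. Cytotoxicity was tracked by sulforhodamine B total-protein staining in parallel cultures.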

Read-out in test [2]: Macrophage Inflammatory Protein-1 Alpha (MIP1a), CCL3 (gene 6348)
Kind of test: BSK_IMphg_MIP1a: BioMAP Diversity Plus: IMphg Assay for Macrophage Inflammatory Protein-1 Alpha (MIP1a) Biomarker Activity (AID 2284255). The following applies: primary human endothelial cells with macrophages. In short, it runs like this: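 Co-culture of human venular endothelial cells and macrophages exposed to compounds for 24 h; MIP-1a measured by ELISA relative to DMSO. Cytotoxicity assessed in parallel cultures by sulforhodamine B total-protein staining at 560 nm.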

Read-out in test [3]: Plasminogen activator inhibitor-1 (PAI1), SERPINE1 (gene 5054)
As to the kind of experiment: BSK_MyoF_PAI1: BioMAP Diversity Plus: MyoF Assay for Plasminogen activator inhibitor-1 (PAI1) Biomarker Activity (AID 2284256).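 Also: PAI-1 read 24 h after compound addition.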 The note with it: primary human lung fibroblasts. The method in brief: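 Primary human lung fibroblasts are dosed and incubated 24 h. PAI-1 is then measured by ELISA, while parallel cultures undergo SRB staining for overt cytotoxicity. Increases over DMSO define activity.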

Read-out in a further test: CD69, CD69 (gene 969)
Kind of test: BSK_IMphg_CD69: BioMAP Diversity Plus: IMphg Assay for CD69 Biomarker Activity (AID 2284257). The following applies: primary human endothelial cells with macrophages. In short, it runs like this:
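Human venular endothelial cells co-cultured with macrophages; CD69 quantified by ELISA 24 h after compound addition. Activity fitted in the positive direction relative to DMSO baseline; cytotoxicity tracked in parallel cultures via SRB total-protein staining.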

Read-out in test [4]: Eotaxin 3, CCL26 (gene 10344)
As to the kind of experiment: BSK_BF4T_Eotaxin3: BioMAP Diversity Plus: BF4T Assay for Eotaxin 3 Biomarker Activity (AID 2284258). The note with it: primary human bronchial epithelial cells with fibroblasts. In short, it runs like this:
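Co-culture of human bronchial epithelial cells and dermal fibroblasts, exposed to chemicals for 24 h versus DMSO. Eotaxin-3 quantified by ELISA; cytotoxicity checked in parallel cultures by sulforhodamine B total-protein staining.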

Read-out in test [5]: Monocyte Chemoattractant Protein-1 (MCP1), CCL2 (gene 6347)
Kind of test: BSK_BF4T_MCP1: BioMAP Diversity Plus: BF4T Assay for Monocyte Chemoattractant Protein-1 (MCP1) Biomarker Activity (AID 2284259). The following applies: primary human bronchial epithelial cells with fibroblasts. The method in brief:
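Co-culture of bronchial epithelial cells and dermal fibroblasts dosed with chemical; MCP-1 measured by ELISA 24 h later. Activity fitted in positive direction versus DMSO; cytotoxicity checked by SRB staining in parallel cultures.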

Read-out in test [6]: Intercellular Adhesion Molecule 1 (ICAM1), ICAM1 (gene 3383)
Kind of test: BSK_BF4T_ICAM1: BioMAP Diversity Plus: BF4T Assay for Intercellular Adhesion Molecule 1 (ICAM1) Biomarker Activity (AID 2284260). The following applies: primary human bronchial epithelial cells with fibroblasts. In short, it runs like this:
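Co-culture of human bronchial epithelial cells and dermal fibroblasts exposed 24 h to chemical; cell-surface ICAM-1 quantified by ELISA. Parallel SRB total-protein staining assessed cytotoxicity; activity fitted relative to DMSO.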

Read-out in test [7]: Interleukin-8 (IL8), CXCL8 (gene 3576)
Kind of test: BSK_MyoF_IL8: BioMAP Diversity Plus: MyoF Assay for Interleukin-8 (IL8) Biomarker Activity (AID 2284261). The note with it: primary human lung fibroblasts. The method in brief: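 IL-8 levels were measured by ELISA in human lung fibroblasts harvested 24 h after compound addition. Responses were analysed as gain of signal over the DMSO baseline.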

Read-out in another test: CD90, THY1 (gene 7070)
Kind of test: BSK_BF4T_CD90: BioMAP Diversity Plus: BF4T Assay for CD90 Biomarker Activity (AID 2284262). The note with it: primary human bronchial epithelial cells with fibroblasts. In short, it runs like this: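 Co-culture of human bronchial epithelial cells and dermal fibroblasts, 24 h compound exposure. Cell-surface CD90 measured by ELISA relative to DMSO; parallel SRB total-protein staining for cytotoxicity.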

Read-out in test [8]: Interleukin-8 (IL8), CXCL8 (gene 3576)
As to the kind of experiment: BSK_BF4T_IL8: BioMAP Diversity Plus: BF4T Assay for Interleukin-8 (IL8) Biomarker Activity (AID 2284263). The note with it: primary human bronchial epithelial cells with fibroblasts. The method in brief: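 Human bronchial epithelial cells with dermal fibroblasts co-culture; IL-8 measured by ELISA 24 hours after dosing, fitted vs DMSO. Cytotoxicity tracked in parallel cultures by SRB total-protein staining.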

Read-out in test [9]: Interleukin-1 alpha (IL1a), IL1A (gene 3552)
As to the kind of experiment: BSK_BF4T_IL1a: BioMAP Diversity Plus: BF4T Assay for Interleukin-1 alpha (IL1a) Biomarker Activity (AID 2284264). The following applies: primary human bronchial epithelial cells with fibroblasts. In short, it runs like this:
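Human bronchial epithelial cells co-cultured with dermal fibroblasts, dosed and read at 24 h. Secreted/surface IL-1α quantified by ELISA; gain-of-signal fitted relative to DMSO baseline. Parallel SRB total-protein staining tracked cytotoxicity.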

Read-out in the next test: Decorin, DCN (gene 1634)
As to the kind of experiment: BSK_MyoF_Decorin: BioMAP Diversity Plus: MyoF Assay for Decorin Biomarker Activity (AID 2284265). The following applies: primary human lung fibroblasts. In short, it runs like this: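 Compound is added to lung fibroblast cultures; cells incubate 24 h; decorin is then measured by ELISA; the response is analysed upward against DMSO controls.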

Read-out in the next test: KRT18 (gene 3875)
As to the kind of experiment: BSK_BF4T_Keratin818: BioMAP Diversity Plus: BF4T Assay for Keratin 818 Biomarker Activity (AID 2284266). The note with it: primary human bronchial epithelial cells with fibroblasts. In short, it runs like this: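 Co-culture of human bronchial epithelial cells and dermal fibroblasts, chemical exposure 24 h. Keratin 8/18 measured by ELISA; positive-direction fit vs DMSO. SRB total protein run in parallel cultures for cytotoxicity.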

Read-out in test [10]: Matrix Metallopeptidase 1 (MMP1), MMP1 (gene 4312)
Kind of test: BSK_MyoF_MMP1: BioMAP Diversity Plus: MyoF Assay for Matrix Metallopeptidase 1 (MMP1) Biomarker Activity (AID 2284268). The following applies: primary human lung fibroblasts. The method in brief:
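Lung fibroblast cultures were dosed with test chemicals and, after 24 h, MMP1 levels were measured by ELISA; responses were referenced to DMSO and analysed for increases.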

Read-out in test [11]: TIMP metallopeptidase inhibitor 1 (TIMP1), TIMP1 (gene 7076)
As to the kind of experiment: BSK_MyoF_TIMP1: BioMAP Diversity Plus: MyoF Assay for TIMP metallopeptidase inhibitor 1 (TIMP1) Biomarker Activity (AID 2284269). The note with it: primary human lung fibroblasts. In short, it runs like this: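 ELISA read-out of TIMP-1 from primary human lung fibroblast cultures 24 h after compound dosing; gain of signal relative to DMSO vehicle baseline defines activity.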

Read-out in test [12]: Matrix Metallopeptidase 1 (MMP1), MMP1 (gene 4312)
As to the kind of experiment: BSK_BF4T_MMP1: BioMAP Diversity Plus: BF4T Assay for Matrix Metallopeptidase 1 (MMP1) Biomarker Activity (AID 2284270). The note with it: primary human bronchial epithelial cells with fibroblasts. In short, it runs like this:
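Co-culture of human bronchial epithelial cells and dermal fibroblasts; MMP-1 levels measured by ELISA 24 hours after chemical dosing, relative to DMSO. Cytotoxicity checked in parallel cultures by SRB total-protein staining.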

Read-out in test [13]: Matrix Metallopeptidase 3 (MMP3), MMP3 (gene 4314)
As to the kind of experiment: BSK_BF4T_MMP3: BioMAP Diversity Plus: BF4T Assay for Matrix Metallopeptidase 3 (MMP3) Biomarker Activity (AID 2284271). The note with it: primary human bronchial epithelial cells with fibroblasts. The method in brief:
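Co-culture of human bronchial epithelial cells and dermal fibroblasts dosed 24 h; MMP-3 measured by ELISA, positive-direction fit versus DMSO. Cytotoxicity tracked by SRB total-protein staining (560 nm) in parallel cultures.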

Read-out in test [14]: Tissue plasminogen activator (tPA), PLAT (gene 5327)
Kind of test: BSK_BF4T_tPA: BioMAP Diversity Plus: BF4T Assay for Tissue plasminogen activator (tPA) Biomarker Activity (AID 2284272). The note with it: primary human bronchial epithelial cells with fibroblasts. In short, it runs like this: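 tPA level quantified by ELISA at 24 h post-treatment in bronchial epithelial/dermal fibroblast co-cultures, gain of signal scored against DMSO baseline. Parallel cultures stained with 0.1% SRB (560 nm) to flag overt cytotoxicity.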

Test [15] is described as follows: BSK_BF4T_SRB: Viability Assessment in the BioMAP Diversity Plus: BF4T Assay (AID 2284274). The following applies: primary human bronchial epithelial cells with fibroblasts. In short, it runs like this: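 Co-culture of human bronchial epithelial cells and dermal fibroblasts (BioMAP BF4T) exposed 24 h. Total protein by sulforhodamine B staining (0.1% SRB after 10% TCA fixation, 560 nm) in parallel cultures; fitted vs DMSO.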

Read-out in test [16]: urokinase Plasminogen Activator (uPA), PLAU (gene 5328)
As to the kind of experiment: BSK_BF4T_uPA: BioMAP Diversity Plus: BF4T Assay for urokinase Plasminogen Activator (uPA) Biomarker Activity (AID 2284275). The note with it: primary human bronchial epithelial cells with fibroblasts. In short, it runs like this:
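Co-culture of human bronchial epithelial cells and dermal fibroblasts; uPA quantified by ELISA 24 hours after dosing, fitted relative to DMSO. Parallel SRB total-protein staining assessed overt cytotoxicity.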

Some structures have more than one record in an assay (separate samples or runs), and their calls can disagree. The source made the active and inactive calls. The calls were made as follows: active = hit-call score of the fitted dose curve at least 0.9, where 1 is the maximum; inactive = score below 0.9.

With `CN(CCO)S(=O)(=O)C(F)(F)C(F)(F)C(F)(F)C(F)(F)C(F)(F)C(F)(F)C(F)(F)C(F)(F)F`, the figures for the concentration at half-maximal activity (AC50) in test [1] and in test [8] were 1.42 µM (active) and 24.5 nM (active), respectively. Besides, the outcome in [1] is “inactive”; in test [2], “inactive”; in [3] it was “inactive”; with CD69, CD69 (gene 969) it was “inactive”; in test [4], “inactive”; in [5] it was “inactive”. Further, the outcome was “inactive” in test [6]; “inactive” in test [7]; “inactive” with CD90, THY1 (gene 7070); “inactive” in test [8]; “inactive” in test [9]; “inactive” in the test with Decorin, DCN (gene 1634). For the same molecule, the outcome (with KRT18 (gene 3875); in test [10]; in [11]; in test [12]; in [13]; in test [14]) was inactive. Also, the outcome in [15] and in [16] was inactive.

As for `OCCN1CN(CCO)CN(CCO)C1`, the outcome in test [3] is “inactive”; in test [7], “inactive”; with Decorin, DCN (gene 1634), “inactive”; in [10], “inactive”; in test [11], “inactive”.

In the case of `CN(Cc1cnc2nc(N)nc(N)c2n1)c1ccc(C(=O)N[C@@H](CCC(=O)O)C(=O)O)cc1`, the outcome in test [1] is “inactive”; in test [2], “inactive”; in test [3], “inactive”; with CD69, CD69 (gene 969), “inactive”; in test [4], “inactive”; in [5], “inactive”. Also, the outcome in test [6] was “inactive”; in test [7], “inactive”; with CD90, THY1 (gene 7070) it was “inactive”; in [8] it was “inactive”; in [9], “inactive”; in the test with Decorin, DCN (gene 1634) it was “inactive”. Besides, the outcome (with KRT18 (gene 3875); in [10]; in [11]; in test [12]; in test [13]; in test [14]) was inactive. Further, the result in test [15] and in test [16] was inactive. In test [8], the AC50 is 2650 nM (active).
